Each structure is given as a SMILES string. Records with an inconclusive call do not appear. A number with no mark means an inactive call. The source made the active and inactive calls. The call rests on the fitted dose curve; in most records, active means well fitted cell-killing curve with a large enough effect; inconclusive means small, poorly fitted or top-dose-only effect, or effect the other way; inactive means flat fitted curve, though single readings scatter. Where a SMILES comes first, the peptide text is derived from it. [ ]: non-standard residue; d: D form.
On the % scale 0 is the no-effect control and ±100 the full control effect.

In one assay the test system is PA-1. Nature of the assay: Primary qHTS to identify gynecologic anti-cancer compounds using libraries of approved drugs and bioactive compounds (AID 1345084). Further: nearly all actives have a fitted effect of over 55% in size. The note with it: Gynecologic cancer cell panel viability, ATPlite luminescence, 48 h; series mostly up to 57.5 µM; activity change, negative = cytotoxicity: at the top concentration. Put shortly:
(§1)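 ATP-based viability (ATPlite), 1,000 cells/well, 16 h pre-incubation, 48 h compound at 37 C, 5% CO2, 15 min RT before read.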
Background: qHTS replaces the single test concentration by a dilution series.
Consider `C=C1C2=CC(O)C(C)C1(C)CC/C(C)=C/CCC1(C)OC1C2=O` (stereo not drawn), for which the “activity change, negative = cytotoxicity” value was -1.98% [at 38.5 µM].
Same read-out and setting: next, `C[C@H]1CN(C[C@H](Cc2ccccc2)C(=O)NCC(=O)O)CC[C@@]1(C)c1cccc(O)c1`: -1.12%; `Cn1c(=O)cc(N2CCCC(N)C2)n(Cc2ccccc2C#N)c1=O` (stereo not drawn): 8.36%; `CCC[C@@H]1C[C@@H](C(=O)N[C@@H]([C@H]2O[C@H](SC)[C@H](OP(=O)(O)O)[C@@H](O)[C@H]2O)[C@H](C)Cl)N(C)C1`: -0.116% [at 25.3 µM].
The same measure, in the same setting: next, `COc1cc(/C=C/CO)ccc1O[C@@H]1O[C@H](CO)[C@@H](O)[C@H](O)[C@H]1O`: 2.22% [at 38.5 µM]; `CC1(O)CCC2C(C(=O)O)=COC(OC3OC(CO)C(O)C(O)C3OC(=O)/C=C/c3ccc(O)cc3)C21` (stereo not drawn): -9.59% [at 25.3 µM]; `C[C@@H](Nc1cc(NS(=O)(=O)N2CCC2)nc(SCc2cccc(F)c2F)n1)[C@@H](O)CO`: 17.8%.

For the next assay, the system named is SKOV3. The description is as above. The note with it: Gynecologic cancer cell panel viability, ATPlite luminescence, 48 h; series mostly up to 57.5 µM; activity change, negative = cytotoxicity: at the top concentration. The gist of the method: as §1
In general terms: In ATP-based viability assays light output follows the ATP content of the culture.
In the case of `Nc1ncnc2c1ncn2[C@H]1CCCO1`, the “activity change, negative = cytotoxicity” value is 11.3%.
The same measure, in the same setting: next, `COc1cc(-c2cccc(O)c2)cc2c1OCO2`: 22.1%; `CC1CCC2C(C)(C)C(O)CCC2(C)C12Cc1c(O)cc3c(c1O2)CN=C3N` (stereo not drawn): 25.3% [at 38.5 µM]; `CC[C@H]1OC(=O)C[C@@H](O)[C@H](C)[C@@H](O[C@@H]2O[C@H](C)[C@@H](O)[C@H](N(C)C)[C@H]2O)[C@@H](CCN2C[C@H](C)C[C@H](C)C2)C[C@@H](C)C(=O)/C=C/C(C)=C/[C@@H]1CO[C@@H]1O[C@H](C)[C@@H](O)[C@@H](OC)[C@H]1OC`: 7.34%.
On the same count and under the same terms, in the case of `C[C@]12C=CC(=O)C=C1CC[C@@H]1[C@@H]2[C@@H](O)C[C@@]2(C)[C@H]1CC[C@]2(O)C(=O)COC(=O)CCC(=O)O` it was -6.64%.
For the compound `CC(C)=CCc1ccc(Oc2c(O)cc(C)cc2CO)c(C(=O)O)c1O`, the “activity change, negative = cytotoxicity” value was 17% [at 38.5 µM].
On to `NS(=O)(=O)NCCNc1nonc1C(=Nc1ccc(F)c(Br)c1)NO`, for which the Potency result was “inactive”.
As for `CCC(=O)NS(=O)(=O)c1ccc(-c2c(-c3ccccc3)noc2C)cc1`, the “activity change, negative = cytotoxicity” value was -1.77%.
Turning to `CC(=O)OC1C(O)C(C)=C(CCC(C)CC(=O)O)C2(C)CCCC(C)(C)C12` (stereo not drawn), the “activity change, negative = cytotoxicity” value is 0% [at 38.5 µM].
For `C[C@@H]1O[C@@H](O[C@@H]2[C@@H](O)[C@@H](O)[C@H](O[C@@H]3[C@@H](O)[C@@H](O[C@]4(CO)O[C@H](CO)[C@@H](O)[C@@H]4OC(=O)/C=C/c4ccc(O)cc4)O[C@H](CO)[C@H]3OC(=O)/C=C/c3ccc(O)cc3)O[C@H]2C)[C@H](O)[C@H](O)[C@H]1O`, the activity change, negative = cytotoxicity was -21.8% [at 11.6 µM].
The same measure, in the same setting: next, `C[C@@H]1O[C@@H](O[C@H]2[C@H](OC(=O)[C@]34CCC(C)(C)C[C@H]3C3=CCC5[C@@]6(C)CC[C@H](O[C@@H]7O[C@H](CO[C@@H]8OC[C@H](O)[C@H](O)[C@H]8O)[C@@H](O)[C@H](O)[C@H]7O)C(C)(C)C6CC[C@@]5(C)[C@]3(C)C[C@H]4O)OC[C@@H](O)[C@@H]2O)[C@H](O)[C@H](O)[C@H]1O[C@@H]1OC[C@H](O)[C@H](O[C@@H]2OC[C@@H](O)[C@H](O)[C@H]2O)[C@H]1O` (stereo partly drawn): 14.1% [at 6.55 µM].
On the same count and under the same terms, in the case of `CC(=O)N[C@H](Cc1ccc(O)cc1)C(=O)N[C@H](CCCN=C(N)N)C(=O)N[C@H](Cc1ccccc1)C(N)=O` (Ac-[dY]-[dR]-[dF]-NH2) it was -9.09%; in that of `CC(NCc1ccc(OCc2cccc(F)c2)cc1)C(N)=O` (stereo not drawn), 3.68%.
The same measure, in the same setting: next, `C[C@]12CCC[C@](C)(C(=O)O)C1CCC13C=C(CO)C(CCC12)C3` (stereo partly drawn): -1.1% [at 38.5 µM]; `COc1cc2c(cc1OC)CN(C(=O)[C@@H](NCc1ccncc1)C(C)(C)C)CC2`: 1.31%; `O=C1NCc2nc3ccccc3c(=O)n2C1Cc1c[nH]c2ccccc12` (stereo not drawn): 27.3% [at 38.5 µM].
As to `CC1=CC(=O)CC(C)(C)C1CCC(C)OC1OC(COC(=O)c2cc(O)c(O)c(O)c2)C(O)C(O)C1O` (stereo not drawn), the “activity change, negative = cytotoxicity” value is -0.66% [at 25.3 µM].
Same read-out and setting: next, `CC1C/C=C/C=C\CCCCC(O)C/C=C/C(=O)O1` (stereo not drawn): 0%; `CO[C@@]12CC3[C@@H]([C@@H](O)[C@@H](OC(C)=O)C4[C@](C)(COC(C)=O)CCC[C@]34C)[C@@H](C)C1=CC(=O)O2` (stereo partly drawn): -13.5% [at 25.3 µM]; `O=C(O[C@H]1[C@@H]2C=CO[C@@H](O[C@@H]3O[C@H](CO)[C@@H](O)[C@H](O)[C@H]3O)[C@@H]2[C@@]2(CO)O[C@@H]12)c1ccc(O)c(O)c1`: -3% [at 25.3 µM].
`C=CC(C)(C)C12CC3C(=O)NC(Cc4cnc[nH]4)C(=O)N3C1Nc1ccccc12` (stereo not drawn): the “activity change, negative = cytotoxicity” value is 4.38% [at 38.5 µM].
The same measure, in the same setting: in the case of `C=C1C2=CC(O)C(C)C1(C)CC/C(C)=C/CCC1(C)OC1C2=O` (stereo not drawn) it was 7.47% [at 38.5 µM].
The same measure, in the same setting: in the case of `C[C@H]1CN(C[C@H](Cc2ccccc2)C(=O)NCC(=O)O)CC[C@@]1(C)c1cccc(O)c1` it was 24.6%; in that of `Cn1c(=O)cc(N2CCCC(N)C2)n(Cc2ccccc2C#N)c1=O` (stereo not drawn), 26.9%; in that of `CCC[C@@H]1C[C@@H](C(=O)N[C@@H]([C@H]2O[C@H](SC)[C@H](OP(=O)(O)O)[C@@H](O)[C@H]2O)[C@H](C)Cl)N(C)C1`, -4.48% [at 25.3 µM].
Same read-out and setting: next, `CC1(O)CCC2C(C(=O)O)=COC(OC3OC(CO)C(O)C(O)C3OC(=O)/C=C/c3ccc(O)cc3)C21` (stereo not drawn): -27.4% [at 25.3 µM].
